# Bioassay records as filed in PubChem BioAssay.
# HT1080-NT tox: kills 2HG-producing HT-1080-NT fibrosarcoma cells | HT-1080-NT fibrosarcoma viability, CellTiter-Glo ATP luminescence, 48 h | Potency, µM (titrated, usually from 46.1 µM), inactives show at the highest dose activity, negative = less viability, usual class: cytotoxic | 1.6% of 360,000 active | AID 686970;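 also: NT is the 2HG producing partner of a matched IDH1 knockdown line; potency is read from the fitted curve at half-maximal effect; 0% = DMSO-treated cells and -100% = media-only wells without cells; nearly all actives have a fitted effect of over 55% in size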
#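 Compounds were tested in concentration-response format on HT-1080-NT cells for 48 hours at 37 degrees C. Cell viability came from CellTiter-Glo luminescence; curves were classified by r2, response magnitude and activity.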
# TDP1 cell noCPT: qHTS for Inhibitors of human tyrosyl-DNA phosphodiesterase 1 (TDP1): qHTS in cells in absence of CPT; DT40 Tdp1-/- hTDP1 cells, no CPT, ATP luminescence, 48 h; Potency, µM (top dose mostly 46.2 µM), inactives show at the highest dose activity change, negative = growth inhibition, actives largely listed as inhibitors; 15% of 420,000 active; AID 686978, 2013; also: potency is read from the fitted curve at half-maximal effect; nearly all actives have a fitted effect of over 55% in size
#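 Camptothecin absent (DMSO only). Human TDP1-complemented DT40 knockout cells, 400 cells/well, 37 °C for minimum 48 hr; ATP measured via CellTiter-Glo, 30 min dark incubation, luminescence.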
# IL-1B inflam inh: inflammasome signaling inhibition, IL-1 beta readout | THP-1 LPS/ATP IL-1B secretion, AlphaLISA, 16 h; active compounds read low | activity change, % at 57.5 µM | 4.7% of 360,000 active | AID 743279; in the data active = activity change below about -50%; inconclusive = mostly about -30% to -49%
#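 Secreted IL-1B measured by AlphaLISA bead assay after 16 h compound exposure of THP-1 cells; compounds (final up to 57.5 uM) added 1 h before LPS (250 ng/mL) and ATP (1.25 mM) stimulation; lower signal means less secretion.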
# TDP1 cell CPT: growth inhibition of DT40 Tdp1-/-;hTDP1 cells with camptothecin (screen for TDP1 inhibitors). Potency, µM (highest dose often 46.2 µM), for inactives: at the highest dose activity change, negative = growth inhibition, usual class: inhibitors. 12% of 420,000 active. chicken DT40 Tdp1-/-;hTDP1 cells + 20 nM CPT, ATP luminescence, 48 h; also: potency is read from the fitted curve at half-maximal effect; nearly all actives have a fitted effect of over 55% in size
#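 Chicken DT40 Tdp1-/- cells complemented with human TDP1, 400 cells/well, exposed to compounds plus 20 nM camptothecin for at least 48 h at 37 C; viability read as ATP content by CellTiter-Glo luminescence.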
# HT1080 IDH1KD tx: kills HT-1080 cells with IDH1 knockdown. Potency, µM (doses to about 46.1 µM), for the others: at the top dose activity, negative = toxicity, most hits filed as cytotoxic. 2% of 360,000 active. HT-1080 IDH1 knockdown viability, ATP luminescence, 48 h;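 also: potency is read from the fitted curve at half-maximal effect; 0% = DMSO wells and -100% = cell-free medium wells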
#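 HT-1080-IDH1KD cells (IDH1 knocked down), 750/well in RPMI with 5% FBS, treated with compound 48 h at 37 degrees C. Viability by CellTiter-Glo luminescence, normalised to DMSO and no-cell wells; concentration-response curves classed.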
# 12-LOX inh: blocks human arachidonate 12S-lipoxygenase; purified 12hLO, xylenol orange hydroperoxide absorbance; Potency, µM (series often up to 108 µM), without a hit: at the top dose activity change, negative = inhibition, most hits filed as inhibitors; 1.1% of 580,000 active; AID 1671190; also: potency is read from the fitted curve at half-maximal effect
# Target sequence (P18054 whole entry, looked up): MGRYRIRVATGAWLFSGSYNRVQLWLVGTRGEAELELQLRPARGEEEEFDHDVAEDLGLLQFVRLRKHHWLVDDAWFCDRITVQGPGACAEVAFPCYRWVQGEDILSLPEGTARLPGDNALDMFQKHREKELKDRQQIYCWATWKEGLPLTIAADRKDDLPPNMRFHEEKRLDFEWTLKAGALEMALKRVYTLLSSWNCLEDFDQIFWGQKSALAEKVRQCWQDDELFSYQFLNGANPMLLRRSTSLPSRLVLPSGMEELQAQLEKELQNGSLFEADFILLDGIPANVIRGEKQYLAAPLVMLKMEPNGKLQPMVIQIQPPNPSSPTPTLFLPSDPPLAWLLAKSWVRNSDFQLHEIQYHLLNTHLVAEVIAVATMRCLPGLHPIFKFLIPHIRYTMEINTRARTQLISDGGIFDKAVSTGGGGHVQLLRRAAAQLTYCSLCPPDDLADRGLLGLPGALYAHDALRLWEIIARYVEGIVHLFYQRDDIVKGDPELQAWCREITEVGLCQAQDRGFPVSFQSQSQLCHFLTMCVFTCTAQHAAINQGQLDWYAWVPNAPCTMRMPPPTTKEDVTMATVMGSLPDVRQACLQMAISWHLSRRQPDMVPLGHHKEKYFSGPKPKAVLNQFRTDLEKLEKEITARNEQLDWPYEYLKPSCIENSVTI
#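 Purified human 12hLO at 150 nM in 25 mM Hepes, 0.01% Triton X-100, pH 7.0, preincubated 15 min at room temperature with compound. Reaction started with 40 uM arachidonic acid, 30 min at room temperature. Hydroperoxide measured by Fe-xylenol orange, 573/405 nm absorbance ratio.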
# * = called active by the depositor; ? = inconclusive; . = not tested or not shown; [ ] = dose if it differs, or a comment. The sample as a whole holds a higher share of hits than the screen did. Unless noted, calls follow the shape of the dose curve; as a rule, active = well fitted curve in the direction sought with a large enough effect; inconclusive = small, poorly fitted or top-dose-only effect, or another doubt; inactive = no such curve, though single readings can be large; an effect the other way counts as inactive or inconclusive. Unless noted, % is scaled to controls: 0 for no effect and ±100 for the full control effect.
SMILES,HT1080-NT tox,TDP1 cell noCPT,IL-1B inflam inh,TDP1 cell CPT,HT1080 IDH1KD tx,12-LOX inh
O=C(CSc1nc2cc(C(F)(F)F)ccc2s1)c1ccc2c(c1)CCCC2,.,.,.,.,.,-6.0%
C[C@H](NS(=O)(=O)OCC(Cl)(Cl)Cl)C1CC1c1ccccc1 (stereo partly drawn),-3.2%,-22.7%,1.4,-19.6%,-2.9%,-21.4%
Cc1cccc(N2CCN(c3nc4ccccc4n4cnnc34)CC2)c1C,1.3%,?,6.3,25.9µM*,-1.5%,?
COC(=O)CC1C(=O)NC2CCCCC2N1C(=O)CCl (stereo not drawn),?,14.6µM*,-61.9*,?,?,0.0%
Cc1ccc(CCSc2ccc(F)cc2)cn1,16.2%,?,-15.7,0.8%,8.0%,0.0%
Cc1nn(Cc2ccccc2)c(C)c1NC(=O)c1cc(C(C)C)on1,.,?,.,?,.,-5.7%
CNc1ccc(Br)cc(C(=O)/C=C/c2cc(OC)ccc2OC)c1=O,?,10.3µM*,-99.4*,20.6µM*,?,?
CC1=C(C(=O)Nc2cccc(C(=O)NC3CCCCC3C)c2)SCCO1 (stereo not drawn),19.0%,?,-0.5,16.4µM*,-1.4%,-5.0%
COc1ccccc1NC(=O)Nc1nc(-c2cccnc2)nc2ccccc12,.,.,.,.,.,233.2%
Cc1ccsc1C(=O)Nc1ccccc1N1CCCC1,8.8%,13µM*,-1.3,?,2.3%,?
O=C(c1ccccc1Oc1ccccc1)N1CCN(c2ccccc2F)CC1,-24.1%,16.4µM*,-11.8,18.4µM*,-24.7%,-1.6%
C[n+]1nc(Nc2ccccc2)sc1-c1ccc(O)cc1,?,-28.7%,-14.6,?,2.8%,?
COc1ccc(OC)c(N2CC(O)(c3cccs3)[N+]3=C2SCCC3)c1 (stereo not drawn),-0.6%,-12.9%,-14.7,-9.9%,-1.3%,6.7%
Cc1cccc(N(C(=O)CNC(=O)c2ccco2)C(C(=O)NC2CCCCC2)c2cccnc2)c1 (stereo not drawn),0.0%,-1.1%,9.8,22.4%,-1.4%,5.8%
O=C(C[C@H]1C/C=C\CC[C@H](Cc2ccc(F)cc2)C(=O)O[C@H](c2ccccc2)CNC1=O)N[C@H](CO)Cc1ccccc1,?,13µM*,0.0,13µM*,?,?
Cc1ccc(CN(C(=O)c2ccccc2)c2ccccn2)o1,.,?,.,?,.,-7.1%
C=CCSc1nnc(CNC(=O)c2ccc(Cl)cc2)n1CC,-2.4%,4.0%,-69.2*,10.0%,3.8%,-1.6%
COc1ccc(NC(=O)C2CC(=O)Nc3c(-c4ccc(OC)cc4)cnn32)cc1 (stereo not drawn),.,.,.,.,.,-7.8%
COc1cc2nc(NCC3CCCO3)n3nc(-c4cccnc4)nc3c2cc1OC (stereo not drawn),8.6%,20.6µM*,-20.2,9.2µM*,9.9%,11.4%
CCc1ccc2oc(-c3ccc(N)cc3O)nc2c1,.,.,.,.,.,8.0%
Cc1cccc(NC(=O)c2cc(-c3ccc(C)s3)nc3ccccc23)n1,?,13µM*,-8.8,18.4µM*,?,?
CC(=O)c1cccc(NC(=O)c2cc(-c3ccncc3)nc3ccccc23)c1,-4.9%[9.24 µM],18.4µM*,-7.1,?,-22.7%,-11.2%
Cc1ccc(-n2nc(C)c3c(C)cc(=O)n(CC(=O)Nc4cccc(C)c4C)c32)cc1,.,1.16µM*,.,-8.5%,.,-11.7%
Cc1noc(C)c1C(=O)OCC(=O)Nc1c(F)cccc1F,7.1%,18.4µM*,8.1,16.4µM*,4.0%,-5.3%
COc1ccc(Br)cc1CN(C)CC(=O)Nc1cccc(S(=O)(=O)N2CCCC2)c1,-24.6%,10.3µM*,-52.5*,14.6µM*,-27.7%,-31.5%
SMILES,HT1080-NT tox,TDP1 cell noCPT,IL-1B inflam inh,TDP1 cell CPT,HT1080 IDH1KD tx,12-LOX inh
CCNC(=O)N1CCC[C@@H](O)[C@H](NC(=O)c2ccc(OCCOC)cc2)C1,.,.,.,.,.,14.0%[176 µM]
CCCCCS(=O)(=O)c1oc(-c2cccs2)nc1S(=O)(=O)c1ccc(C)cc1,.,3.66µM*,.,4.61µM*,.,?
COc1cccc(CNC(=O)c2sc(-c3ccc(OC)c(OC)c3)nc2C)c1,.,.,.,.,.,9.4%
COc1ccccc1CCNC(=O)CCSc1nc(-c2ccco2)cc(C(F)(F)F)n1,-5.6%,?,-13.1,23.1µM*,-26.0%,?
Cc1cccc(-n2nc(-c3c(C)nc4scc(CC(=O)NC5CCCCC5)n4c3=O)cc2C)c1C,.,.,.,.,.,22.0%
Cc1cc(C)cc(N2C(=O)CCSC23C(=O)N(Cc2ccccc2)c2ccccc23)c1 (stereo not drawn),.,5.8µM*,.,5.8µM*,.,-7.4%
CN1CCCC2(CCN(C(=O)CCCS(N)(=O)=O)C2)C1=O (stereo not drawn),.,.,.,.,.,35.4%
CC(C)NC(=O)c1onc(CSc2ccc(F)c(F)c2)c1C(=O)NC(C)C,0.4%,-10.9%,-24.3,?,-2.9%,-10.2%
COc1ccc2cnn(CC(=O)Nc3ccc(F)cc3F)c(=O)c2c1OC,.,.,.,.,.,-20.6%
CCCCNC(=O)C1(C)CCCCN1Cc1ccc(OCc2ccccc2)cc1 (stereo not drawn),?,20.6µM*,-24.9,20.6µM*,?,-2.4%
Cc1cccc(C(=O)Nc2cccc(OCc3cc(=O)n4cccc(C)c4n3)c2)c1,.,-6.5%,.,8.9%,.,-6.7%
CCOc1ccc(N2C(=O)/C(=C/c3ccco3)N(C)C2=S)cc1,-11.7%,-21.1%,8.0,-27.0%,-17.2%,?
CS(=O)(=O)N1CCC(C2CCN(Cc3ccc4c(c3)CCO4)C2)CC1 (stereo not drawn),.,.,.,.,.,50.6%
COC(=O)C(c1ccccc1)N(Cc1cccc(CN(C(C(=O)OC)c2ccccc2)S(C)(=O)=O)c1)S(C)(=O)=O (stereo not drawn),9.3%,16.4µM*,12.5,?,5.1%,1.9%
O=C(COc1ccccc1)NCCC1CCN(C(=O)Nc2ccccc2)CC1,.,.,.,.,.,51.3%
COc1ccc(C2C(C#N)=C(N)N(c3sc4c(c3C#N)CCCC4)C3=C2C(=O)CC(C)(C)C3)cc1OC (stereo not drawn),-19.2%,?,-12.1,18.4µM*,-0.3%,-18.6%
COc1ccc(Nc2nnc(SCC3CCCCO3)s2)cc1 (stereo not drawn),3.7%,-2.7%,0.0,-1.3%,13.6%,359.8%
